# In the library only some 5.9% were active in any assay of this set; here they are far more common.
# rCAG binder – binders of r(CAG) RNA repeats, primary screen, biochemical, fluorescence | r(CAG) RNA repeat, TO-PRO-1 dye displacement fluorescence | inhibition, % at 3 µM | hit rate 1.3% among 370,000;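 active means inhibition above the plate cutoff, the mean of all test compounds on that plate plus 3 SD, cut at about 35% in these data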;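 further: higher means more dye released from RNA so lower well fluorescence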
# LANA-H2B inh – blockers of LANA interaction with H2A/H2B – biochemical, FP readout, HTS, primary screen; inhibition, % (no concentration beside the values); hit rate 0.6% among 320,000; Protein LANA1 (Human herpesvirus 8 type P (isolate GK18)), Q9QR71; cell-free LANA-H2A/H2B peptide, fluorescence polarization; in the data active means inhibition mostly above about 10%, no sharp cut-off; inactive means mostly below about 6.7%
# ALR inh – inhibitors of human ALR sulfhydryl oxidase, primary screen, biochemical, H2O2 detection, HRP-luminol luminescence, single point; hit rate 3.8% among 290,000; purified ALR, DTT oxidation; inhibition, % (no concentration beside the values);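 active means mean replicate inhibition above about 79%, with every replicate also reaching it, limit read from the data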
# Rtt109 Vps75 – inhibitors of C. albicans Rtt109/Vps75 HAT, primary screen, biochemical, ThioGlo CoA-SH fluorescence, plate reader; AID 540336, 2011; inhibition, % at 34.9 µM; hit rate 0.16% among 330,000; purified Rtt109/Vps75, 4 h;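 active means inhibition of at least 50% in every replicate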
# ABHD5-PLIN5 inh – ABHD5-PLIN5 interaction inhibitors, primary screen, cell lysate, split luciferase complementation, luminescence. Split G. princeps luciferase complementation, 4 h. inhibition, % at 4 µM. hit rate 0.78% among 360,000. AID 602281, 2012;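 active means inhibition above the mean inhibition across every tested compound plus 3 SD, cut at about 22% in these data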
# PRMT1 inh – PRMT1 methyltransferase inhibitors, primary screen, biochemical, fluorescence polarization; AID 652257, 2013; recombinant PRMT1, activity-based probe fluorescence polarization; hit rate 1.3% among 370,000; inhibition, % at 2.79 µM; Protein arginine N-methyltransferase 1 (Homo sapiens), Q99873;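 active means inhibition above about 21% made by adding two undisclosed values, limit read from the data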
# Numbers stand for hits; 0 = inactive; ? = inconclusive; - = not tested or not shown.
SMILES,rCAG binder,LANA-H2B inh,ALR inh,Rtt109 Vps75,ABHD5-PLIN5 inh,PRMT1 inh
CCOC(=O)c1cc2c(N)c(C(=O)c3cc(C#N)c(SC)nc3C)sc2nc1C,0,0,0,62,0,0
COC(=O)c1ccc(CSc2nc(C(F)(F)F)c3c(c2C#N)CCC3)o1,0,0,98.0,0,0,0
Cc1ccc(SCc2c(C#N)c3ccccc3n2C)cc1,0,0,99.4,0,0,0
O=C(Nc1ccc(F)cc1)C(CCc1ccccc1)N1CCN(C(=O)c2ccco2)CC1 (stereo not given),0,-,-,-,0,0
Cc1c(C2Nc3ccccc3C2C)[nH]c2ccccc12 (stereo not given),0,-,-,-,-,0
Cc1ccn2c(NC3CCCCC3)c(-c3cccc(SC4CCCCC4)c3)nc2c1,0,0,0,0,0,0
Cc1cc(OCC(=O)NCCN2CCOCC2)cc(C)c1Cl,0,0,0,0,0,0
Cc1c[nH]c2cccc(-c3ccccc3)c12,0,-,-,-,-,0
CCn1c(=O)n(CC)c2cc(N3CCCC3)c(NC(=O)c3ccc(F)cc3)cc21,0,0,100,0,0,0
COc1ccc(-c2ccc(C(=S)N3CCN(C(C)=O)CC3)o2)cc1,0,0,?,0,0,22.3
CCOc1cccc2sc(N(CCN(C)C)C(=O)c3cc4ccccc4cc3OC)nc12,0,0,0,0,23.0,0
COc1cccc(-c2nc(CS(=O)(=O)CC(=O)NCc3ccc(Cl)cc3)c(C)o2)c1,0,0,0,0,0,0
O=C(CSc1nnc(CNC(=O)c2ccc(F)cc2)o1)NCC1CCCO1 (stereo not given),0,17.8,0,0,0,0
NC(=S)NNC(=O)Nc1ccc(Cl)c(Cl)c1,0,0,94,0,0,0
Cc1cccn2cc(-c3ccc(F)cc3)nc12,0,0,96,0,0,0
COc1cccc(CNC(=O)C2CCN(c3nc(OC)nc(OC)n3)CC2)c1,0,-,-,-,-,0
CCOc1cc(C=NNC(=O)c2cccc(S(=O)(=O)N3CCCC3)c2)ccc1O,0,0,95.1,0,0,0
Cn1c(/N=C/c2c(O)ccc3ccccc23)nc2ccccc21,0,0,91.3,0,0,0
O=C(Nc1ccccc1)N1c2ccccc2SC1c1ccco1 (stereo not given),0,-,-,-,-,0
O=C1CSC(=S)N1/N=C/c1ccc(Cl)c([N+](=O)[O-])c1,-,0,0,-,-,-
O=C(CSc1c2c(nc3ccc(Cl)cc13)CCCC2)NCCCN1CCOCC1,0,0,98,0,0,0
O=C(Nc1ccc(Oc2cccnc2)cc1)C1CCN(Cc2cc(Cl)ccc2O)CC1,0,0,0,59.4,0,0
CCN(c1cccc(C)c1)S(=O)(=O)c1ccc2c(c1)oc(=O)n2C,0,0,0,0,0,0
CCN(CC)c1ccc(C2C(C(C)=O)C(=O)CC(C)(O)C2C(C)=O)cc1 (stereo not given),0,0,98.7,0,0,0
O=C1c2cccn2CC2Cc3ccccc3N12 (stereo not given),-,-,-,-,-,0
SMILES,rCAG binder,LANA-H2B inh,ALR inh,Rtt109 Vps75,ABHD5-PLIN5 inh,PRMT1 inh
O=C(CSc1ncnc2ccccc12)c1cccs1,0,0,99,0,0,0
CCCCCc1ccc(NC(=O)OCCN2C(=O)CCC23CCC(c2ccccc2)CC3)cc1 (stereo not given),0,-,-,-,-,0
Cc1csc(=O)n1CCC(=O)OCc1nnc(-c2ccc(Cl)cc2)o1,0,-,-,0,0,0
CCS(=O)(=O)c1ccc2oc(SCC(=O)c3c(N)n(C4CC4)c(=O)[nH]c3=O)nc2c1,0,47,0,0,0,0
COc1ccc(-c2[nH]ncc2-c2ccc3c(c2)OCCO3)c(O)c1,0,0,92,0,0,0
O=[N+]([O-])c1ccc(C(=S)N2CCC(Cc3ccccc3)CC2)cc1,0,0,-,0,0,0
CCN(CCCNC(=O)C1CCN(S(=O)(=O)N2CCOCC2)CC1)c1cccc(C)c1,0,0,99,0,0,0
CCN(CC)c1ccc(C(=O)N2CCN(Cc3ccccc3)CC2)cc1,0,0,0,0,0,0
COc1ccc(C=C(C(=O)c2ccccc2)c2ccccc2)cc1,0,-,-,-,0,0
Cn1ccsc1=NC(=O)c1ccccc1OC(F)F,0,0,0,0,0,0
S=c1[nH]nc(C2CC2)n1Cc1ccco1,0,0,0,0,0,0
CCN(CC)CC(=O)NN=C(c1ccccc1)c1ccccc1,0,0,0,0,0,0
CC(=O)Nc1ccc(S(=O)(=O)NNc2cccc(C)c2)cc1,0,0,99,0,0,23
C[C@@H]1OC(C2CCCCC2)N(C)[C@H]2C[C@H]3c4[nH]c5cccc(-c6ccccc6)c5c4CCN3C[C@@H]12 (stereo not given in full),0,-,-,-,-,0
CC(Oc1ccc(Cl)cc1)C(=O)Nc1nccs1 (stereo not given),0,21,0,0,0,0
COc1nc(-c2ccccc2Cl)ccc1C#N,0,0,98.3,0,0,0
C=CCNC(=S)/C(=C(\[O-])c1ccc(Cl)cc1)[n+]1ccccc1,0,0,98,0,0,0
COC(=O)c1cc2c(c3c4cc(C)ccc4n(S(=O)(=O)c4cccc(C)c4)c13)C(=O)N(C)C2,0,-,-,-,-,0
CCCC[C@H](C(=O)N(C)c1ccccc1)[C@@H](O)c1ccc2ccccc2c1,0,-,-,-,-,0
CCOC(=O)N1CCC(NC(=O)CS(=O)Cc2nc(-c3ccc(Cl)cc3)oc2C)CC1 (stereo not given),0,0,99,0,0,0
CCCCN(C(=O)COC(=O)c1nc2nc(C)cc(C)n2n1)C1CCS(=O)(=O)C1 (stereo not given),0,-,0,0,0,0
CCOC(=O)CSc1nc(N)c(C(=O)Nc2ccc(N(C)C)cc2)s1,0,0,87.8,0,0,0
CCn1c(C)cc(/C=C2/NC(=O)N(Cc3ccccc3F)C2=O)c1C,0,0,0,0,0,0
COC(=O)Cc1cc(=O)oc2cc(OC)ccc12,0,67.1,0,0,0,0
Cc1cnc(NC(=O)c2cccs2)s1,0,0,0,-,0,0
C=CCN1C(=O)[C@@H](CC(=O)N2CCCC2)[C@]2(C(=O)OC)CCCCC=C12,0,-,-,-,-,0
Cc1cccn2cc(-c3cccc(S(=O)(=O)N4CC(C)OC(C)C4)c3)nc12 (stereo not given),0,0,97,0,0,0
